# High-throughput results deposited in PubChem by several laboratories.
# Only a selection was taken, and hits are over-represented in it overall.
# PKA inh – PKA (human) kinase inhibition | P17612 | PKA Kemptide phosphorylation, Kinase-Glo ATP luminescence | inhibition, % at 6 µM | 0.1% of 65,000 active;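 active = inhibition above the screen-wide mean inhibition plus 3 SD, cut at about 21% in these data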
# JNK3 blocker – inhibitors of human JNK3 kinase. purified JNK3 kinase activity, HTS. inhibition, % at 8 µM. AID 746. 0.61% of 60,000 active; in the data active = inhibition above about 17%
# DAT uptake mod – modulates human dopamine transporter uptake under cocaine; Q01959; LLC-PK1 hDAT cells, [14C]-dopamine uptake with cocaine IC80; actives deviate in either direction; B-score at 10 µM; 1.3% of 110,000 active;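 active = Z score or B-score, a plate-position-corrected score, falls beyond the plate's 99.7% confidence bounds, in either direction; inactive = both scores lie inside the 99.7% bounds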
# ROCK2 inh – ROCK2 (human) kinase inhibition | O75116 | purified ROCK2, Kinase-Glo ATP depletion luminescence | inhibition, % at 6 µM | 0.35% of 60,000 active | AID 604;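 active = inhibition above the screen-wide mean inhibition plus 3 SD, cut at about 18% in these data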
# Target sequence (O75116 whole entry, looked up): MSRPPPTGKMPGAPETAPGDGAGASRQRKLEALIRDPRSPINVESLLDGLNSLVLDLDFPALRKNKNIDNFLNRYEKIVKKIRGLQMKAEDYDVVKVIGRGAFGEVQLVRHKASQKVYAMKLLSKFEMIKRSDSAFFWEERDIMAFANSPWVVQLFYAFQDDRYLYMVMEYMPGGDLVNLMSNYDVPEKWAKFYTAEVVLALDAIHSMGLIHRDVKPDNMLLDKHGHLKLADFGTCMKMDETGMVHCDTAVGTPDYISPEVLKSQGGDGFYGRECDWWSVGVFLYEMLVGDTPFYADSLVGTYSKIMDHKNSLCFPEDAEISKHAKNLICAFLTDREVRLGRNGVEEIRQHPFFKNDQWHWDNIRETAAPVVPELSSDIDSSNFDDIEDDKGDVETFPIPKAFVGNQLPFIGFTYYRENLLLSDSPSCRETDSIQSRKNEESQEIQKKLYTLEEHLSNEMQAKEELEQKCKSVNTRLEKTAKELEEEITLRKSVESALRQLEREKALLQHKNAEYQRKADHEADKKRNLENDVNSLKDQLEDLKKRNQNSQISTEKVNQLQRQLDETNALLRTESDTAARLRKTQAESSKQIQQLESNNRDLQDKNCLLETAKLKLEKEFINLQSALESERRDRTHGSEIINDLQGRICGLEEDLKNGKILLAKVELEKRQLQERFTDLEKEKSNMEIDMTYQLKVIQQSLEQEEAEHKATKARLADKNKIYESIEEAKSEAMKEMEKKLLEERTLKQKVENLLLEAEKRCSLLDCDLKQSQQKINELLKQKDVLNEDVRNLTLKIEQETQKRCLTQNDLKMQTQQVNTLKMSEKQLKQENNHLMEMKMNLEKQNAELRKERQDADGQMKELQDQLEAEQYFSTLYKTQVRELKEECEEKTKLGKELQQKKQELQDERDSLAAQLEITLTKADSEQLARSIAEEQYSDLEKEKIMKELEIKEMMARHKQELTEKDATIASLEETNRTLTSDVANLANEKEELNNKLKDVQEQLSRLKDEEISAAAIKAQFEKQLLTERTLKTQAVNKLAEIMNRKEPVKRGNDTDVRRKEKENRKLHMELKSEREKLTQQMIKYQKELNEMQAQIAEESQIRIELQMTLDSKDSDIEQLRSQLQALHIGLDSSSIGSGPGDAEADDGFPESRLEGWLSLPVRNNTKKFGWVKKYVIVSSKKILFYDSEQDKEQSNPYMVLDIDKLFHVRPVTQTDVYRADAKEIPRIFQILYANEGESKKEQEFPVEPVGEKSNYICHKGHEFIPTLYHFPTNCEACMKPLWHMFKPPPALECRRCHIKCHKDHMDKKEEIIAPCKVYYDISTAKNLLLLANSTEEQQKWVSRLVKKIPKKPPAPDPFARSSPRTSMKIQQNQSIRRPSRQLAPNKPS
# D1 mod – D1 dopamine receptor (human) allosteric modulation. P21728. HEK293 D1, CRE-luciferase, dopamine EC30 potentiation; actives deviate in either direction. B-score at 10 µM. 5.9% of 58,000 active. AID 641;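 active = luminescence count or its row- and column-corrected plate score outside the 99.7% band of the plate's sample wells, on either side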
# Numbers stand for hits; n = inactive; x = no result shown.
SMILES,PKA inh,JNK3 blocker,DAT uptake mod,ROCK2 inh,D1 mod
Cc1c(NC(=O)Cn2ccc([N+](=O)[O-])n2)c(=O)n(-c2ccccc2)n1C,x,x,n,x,x
CCOC(=O)C1=NN(c2ccc(OC)cc2)C(c2ccccc2)CC1=O (configuration not stated),x,x,-8.62,x,x
C/C(NC1CCCC1)=C(/C#N)C(N)=O,n,32,n,n,n
COCP(=O)(c1ccccc1)c1ccccc1,x,x,1.5,x,x
CCc1cc2c(=O)c(Oc3ccccc3)c(C)oc2cc1O,n,n,-2.48,n,n
COc1ccc(OC)c(NC(=O)CSc2nnc(CCCO)n2-c2ccccc2)c1,n,n,2.9,n,n
CNC(=O)c1ccccc1NC(=O)c1cccc(S(=O)(=O)N2CCC(C)CC2)c1,n,n,n,n,-3.73
COc1ccc(OC)c(NC(=S)N2CCN(c3ccccn3)CC2)c1,x,x,-8.8,x,x
Cn1c(N2CCOCC2)nc2c1c(=O)n(Cc1ccc(Cl)cc1)c(=O)n2C,n,n,n,n,4.4
CCOC(=O)c1c(C)c(C(=O)NCc2cccs2)c(C)n1CC,n,n,2.85,n,n
CCOc1ccc(OCc2cccc(C(=O)O)c2)cc1,n,n,n,n,-4.51
COc1ccc(-c2csc(N3CCN(C(=O)c4ccccc4)CC3)n2)cc1,x,x,n,x,x
CC(=O)Nc1ccc(S(=O)(=O)c2ccc(N)cc2)cc1,n,n,2,n,n
COc1ccc(NC(=O)[C@@H]2CC=C[C@@H]3CCN(C4CCCCC4)C(=O)[C@@H]32)cc1,x,x,n,x,x
CCCC1=C(C(=O)OCC)C(/C=C/c2ccccc2)n2ncnc2N1 (configuration not stated),x,x,n,x,x
Cc1ccc(C=C2C(=O)c3ccccc3C2=O)s1,x,x,n,x,x
N#CCC1c2ccccc2CCN1C(=O)Nc1cccc(Cl)c1 (configuration not stated),x,x,n,x,x
O=C1c2ccccc2C(=O)C1c1nccc2ccccc12,n,n,n,n,-6.8
CCN(CC)c1ccc(C2CC(=O)Nc3cc(OC)c(OC)cc32)cc1 (configuration not stated),n,x,2.4,x,n
COc1ccc(COC[C@H](C)[C@H](O)[C@@H](C)[C@H]2OC(=O)[C@@H]2C)cc1,x,x,n,x,x
O=C(CN1C(=O)CC(c2ccccc2)=Nc2ccccc21)NCc1ccco1,n,n,n,n,n
CCCS(=O)(=O)c1c(S(=O)(=O)CCC)c2c(C)cccn2c1C(=O)OC,x,x,1.39,x,x
CCCC1C2C(=O)N(c3ccccc3OCC)C(=O)C2ON1c1ccccc1 (configuration not stated),x,x,n,x,x
O=C(C1CCCCC1)N1CCC(c2nc3c(nnn3Cc3ccccc3Cl)c(=O)[nH]2)CC1,n,n,x,n,n
CC1(C(=O)NCCCNc2ncc(C(F)(F)F)cc2Cl)C=CC2(CCCCC2)N1C(=O)c1ccccc1 (configuration not stated),x,x,n,x,x
SMILES,PKA inh,JNK3 blocker,DAT uptake mod,ROCK2 inh,D1 mod
CCc1ccc(N/C(SC)=C(/C#N)C(N)=O)cc1,n,x,n,x,n
Cn1c(=O)n(C)c2cc(S(=O)(=O)N3CCOCC3)ccc21,n,n,n,n,n
CCOC(=O)COc1ccsc1C(=O)OC,x,x,n,x,x
CCOC(=O)c1ccc(CNC(=O)c2cc3cccc(OC)c3oc2=O)o1,n,n,x,n,n
O=C(CCNc1ccc(F)cc1)c1ccco1,n,n,n,n,n
Clc1ccc(C(c2nnnn2C2CCCCC2)N(Cc2cccnc2)Cc2ccco2)cc1 (configuration not stated),n,n,n,n,x
CCCCOc1ccc(N2C(=O)CC(NCCc3ccc(S(N)(=O)=O)cc3)C2=O)cc1 (configuration not stated),x,x,n,x,x
Cc1ccc(C(=O)CCC(=O)Nc2cccnc2)cc1C,n,n,-8.5,n,n
CCCN(CCC)CCNC(=O)C1CCCN(S(=O)(=O)c2ccc3c(c2)oc(=O)n3C)C1 (configuration not stated),n,n,n,n,-3.1
Cc1oc(-c2ccc(Cl)cc2)nc1CN1CCC(C(=O)NCc2ccco2)CC1,n,n,n,n,-3.17
CC/C(=C\C(=O)c1ccncc1)Nc1ccc(O)cc1,n,n,3,n,n
CN(C)C=Nc1ncc2c3ccccc3n(CCN(C)C)c2c1C#N,n,n,2.95,n,n
Cc1c(N2C(=O)/C(=C/c3ccccc3)SC2=S)c(=O)n(-c2ccccc2)n1C,x,x,2.6,x,x
Cc1ccc(-c2cc3c(nn2)-c2ccccc2C3=O)cc1,n,n,x,n,-5.67
COc1ccc(NC(=O)CSc2nccn2-c2cccc(OC)c2)cc1,n,n,n,n,n
Cc1ccc(S(=O)(=O)NNC(=O)c2sc3nc(C)cc(C)c3c2-n2cccc2)cc1,x,x,n,x,x
COc1ccc(N/C=C/C(=O)c2ccc(Oc3ncccn3)cc2)cc1,x,x,n,x,x
CSc1nsc(/C=C/Nc2ccc(Cl)cc2)c1C#N,x,x,2.57,x,x
CC1=CC(=C2C(=O)c3ccccc3C2=O)C=C(C)N1C,n,20.8,x,n,x
COc1cc2[nH]c3c(N4CCN(c5ccccn5)CC4)ncnc3c2cc1OC,n,n,n,n,-4.76
CNC(=O)c1[nH]cnc1C(=O)N[C@@H](C)C(=O)OC(C)(C)C,x,x,n,x,x
O=C(OCc1ccc(Cl)cc1Cl)c1cccnc1Cl,x,x,-8.6,x,x
CCOc1ccc(OCc2cccc(C(=O)N3CCCC3)c2)cc1,n,n,n,n,-3.94
CCC(Sc1nc2cc(OC)c(OC)cc2c2nc(C)nn12)C(=O)NCc1ccco1 (configuration not stated),n,n,x,n,n
CCN(CC)S(=O)(=O)c1ccc(/C(O)=C(\C#N)c2nc3ccccc3n2C)cc1,n,n,n,n,-2.2
SMILES,PKA inh,JNK3 blocker,DAT uptake mod,ROCK2 inh,D1 mod
O=C(/C=C\Nc1ccccn1)c1ccc(Cl)cc1,n,n,n,n,-6
CCOc1ccc(Nc2cc(C)nc3nc(C)nn23)cc1,n,n,x,n,x
CCOC(=O)CCn1nnc(N)n1,n,n,n,n,-4.17
O=S(=O)(c1cc(F)cc(F)c1)N1CCN(c2ncccn2)CC1,n,x,n,x,n
COc1cccc2c(=O)c(C(=O)NCc3cccs3)c[nH]c12,n,37,n,n,n
CSc1nc(C)cc(OCCNS(=O)(=O)c2cc(C)ccc2C)n1,n,n,n,n,x
COCCNC(=O)COc1ncnc2ccc(Br)cc12,x,x,n,x,x
CCN1CCN(Cc2c(C)[nH]c3ccc(OC)cc3c2=O)CC1,n,x,x,x,n
CCOc1ccc(-n2cc(C(=O)N3CCCCCC3)c3cc(OC)c(OC)cc3c2=O)cc1,n,n,2.86,n,n
CCOc1c2ccc(C(=O)NCc3ccc4c(c3)OCO4)cc2nn1CC,x,x,n,x,x
CCCCC(=O)Nc1ccc(Br)cn1,x,x,n,x,x
CCN(CC)CCNC(=O)C1c2ccccc2C(=O)N(CCOC)C1c1ccc(F)cc1 (configuration not stated),x,x,n,x,x
